# Screens (PubChem)
# Only a selection was taken, and hits are over-represented in it overall.
# RE007 growth inh = less growth of the S. pombe RE007 Vpr strain; S. pombe RE007 Vpr strain, BacTiter-Glo ATP luminescence, 24 h; Potency, µM (highest dose often 92.2 µM), without a hit: top-dose activity change, negative = less growth, usual class: inhibitors; 360,000 tested, 0.21% active; AID 651644; active = well fitted falling curve with a large enough effect; inconclusive = small, poorly fitted or top-dose-only effect; inactive = no such curve, though single readings can be large or run the other way; note: potency is the fitted concentration of half-maximal effect; % is set by controls: 0 for no effect and ±100 for the full control effect; nearly all actives have a fitted effect of over 50% in size
#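 Fission yeast strain RE007, carrying one chromosomally integrated HIV-1 vpr copy, was seeded at OD 0.01 in PMG+AL medium with 23 nL pinned compound. After 24 h at 30 °C and 99% humidity, viability was read by BacTiter-Glo luminescence.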
# LmPK inh = blocks Leishmania mexicana pyruvate kinase activity; Q27686; purified LmPK, Kinase-Glo ATP luminescence, 1 h; Potency, µM (highest dose often 57.5 µM), for the others: top-dose activity change, negative = inhibition, usual class: inhibitors; 290,000 tested, 0.37% active; note: potency is the fitted concentration of half-maximal effect; % is set by controls: 0 for no effect and ±100 for the full control effect
# Target sequence (Q27686 whole entry, looked up): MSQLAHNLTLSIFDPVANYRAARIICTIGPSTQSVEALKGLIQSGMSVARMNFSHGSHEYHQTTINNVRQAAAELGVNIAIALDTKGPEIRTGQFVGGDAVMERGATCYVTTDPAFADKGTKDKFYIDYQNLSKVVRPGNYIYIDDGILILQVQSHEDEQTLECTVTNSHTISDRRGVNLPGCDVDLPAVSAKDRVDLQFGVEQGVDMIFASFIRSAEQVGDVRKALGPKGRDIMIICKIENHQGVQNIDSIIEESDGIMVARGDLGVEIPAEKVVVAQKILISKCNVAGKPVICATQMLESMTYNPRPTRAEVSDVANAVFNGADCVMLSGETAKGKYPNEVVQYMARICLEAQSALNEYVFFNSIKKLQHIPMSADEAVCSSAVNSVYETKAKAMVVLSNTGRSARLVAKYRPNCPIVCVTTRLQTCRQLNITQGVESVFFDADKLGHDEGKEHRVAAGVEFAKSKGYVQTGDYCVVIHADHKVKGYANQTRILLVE
#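 In 50 mM imidazole pH 7.2 with 7 mM MgCl2, LmPK (0.1 nM) turned over PEP (0.5 mM) and ADP (0.1 mM) for 1 h at room temperature. Luciferase read-out of ATP.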
# CHX counter = counter-screen hit for Shiga toxin inhibitors, cycloheximide | cell reporter, cycloheximide protein synthesis inhibition counterscreen | max response, % | 300,000 tested, 12% active; in the data active = max response mostly above about 13%, no sharp cut-off; inactive = mostly below about 14%; note: read at 38.3 µM for the half of the compounds with a filed dose; 0% is about no effect
# Giardia FBPA inh = Giardia lamblia aldolase inhibition; purified Giardia FBPA; 290,000 tested, 0.71% active; A8B2U2; Potency, µM (doses to about 59.6 µM), without a hit: top-dose activity, negative = inhibition, actives largely listed as inhibitors; AID 2451; note: potency is the fitted concentration of half-maximal effect; % is set by controls: 0 for no effect and ±100 for the full control effect; nearly all actives have a fitted effect of over 55% in size
#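 40 nM FBPA preincubated 10 min at RT with compound (up to 57.5 uM final), then substrate plus GAPDH/TPI/NAD/arsenate coupling and diaphorase/resazurin added. Fluorescence read after 20 min at RT, 525/598 nm.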
# Tb PYK inh = inhibitors of Trypanosoma brucei pyruvate kinase. 410,000 tested, 0.12% active. TbPYK enzyme, Kinase-Glo Plus ATP luminescence, 45 min. Potency, µM (titrated, usually from 76.8 µM), without a hit: at the highest dose activity, negative = inhibition, usual class: inhibitors. Q57TT1; note: potency is the fitted concentration of half-maximal effect; % is set by controls: 0 for no effect and ±100 for the full control effect; nearly all actives have a fitted effect of over 50% in size
#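 TbPYK + substrate in 50 mM TEA pH 7.2, 100 mM KCl, 10 mM MgCl2, 0.05% BSA, 0.01% Tween-20; cpd pinned; ADP 130 uM final; 45 min RT; Kinase-Glo Plus 10 min; luminescence endpoint.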
# Shiga inhibitor = Shiga toxin inhibition; Vero cells, Shiga toxin protein synthesis inhibition reporter; inhibition, % at 38.7 µM; 290,000 tested, 9.2% active; AID 2315; in the data active = inhibition mostly above about 28%, no sharp cut-off; inactive = mostly below about 43%; note: 0% is about no effect
# Numbers without * were called inactive; ? = inconclusive; nt = no result shown; [ ] = dose if it differs, or a comment. Unless noted, calls come from the whole dose curve; as a rule, active = well fitted curve in the direction sought with a large enough effect; inconclusive = small, poorly fitted or top-dose-only effect, or another doubt; inactive = no such curve, though single readings can be large; an effect the other way counts as inactive or inconclusive.
SMILES,RE007 growth inh,LmPK inh,CHX counter,Giardia FBPA inh,Tb PYK inh,Shiga inhibitor
CC(C)(C)C1=NN(C(=O)c2ccccc2)C(O)(C(C)(C)C)C1 (configuration not stated),0%,-4%,13*,0%,-6%,34*
COc1cc(OC)cc(C(=O)Nc2cc3c(cc2N2CCOCC2)n(C)c(=O)n3C)c1,nt,nt,nt,nt,2%,nt
C(=C\c1ccncc1)/c1ccncc1,-15%,-2%,-2,8%,2%,-1
Cc1cccc(NC(=O)NCC2CC2)c1,-17%,-1%,14*,8%,-9%,37
CCOC(=O)Cn1c(=O)n(C2CCCCC2)c2nc(-c3ccccc3Cl)nc(C(N)=O)c21,nt,nt,nt,nt,-2%,nt
Nc1ccc(N(CCO)CCO)cc1,-11%,-18%,-2,5µM*,-9%,-9
CCN(CC)c1ccc(C(=O)Nc2ccccc2)cc1[N+](=O)[O-],6%,-1%,37*,-24%,5%,67*
CCN(CC)c1ccc(/C=N/Nc2ccccc2)c(O)c1,-8%,-1%,23*,?,2%,29
C/C(=N\OC(=O)c1c(-c2c(F)cccc2Cl)noc1C)c1nccs1,-5%,4%,8,-6%,5%,6
CC(=C/c1ccccc1)/C=C1/SC(N2CCOCC2)=NC1=O,6%,-5%,23*,10%,-1%,30*
COc1ccc(-c2noc(N(C)CC(=O)Nc3cccc(C(F)(F)F)c3)n2)cc1,-20%,0%,21*,-8%,-1%,36
CCc1ccc(NC(=O)Cc2ccc(OC)cc2)cc1,nt,-1%,28*,0%,nt,41*
CCN(CC)c1cc(C)nc2nc(-c3ccc(C)cc3)nn12,nt,nt,nt,nt,-6%,nt
COc1cccc(CNC(=O)CC(c2ccc(F)cc2)N2Cc3ccccc3C2=O)c1 (configuration not stated),nt,nt,nt,nt,-13%,nt
COc1cc(C(=O)NCC2CCCO2)ccc1OCc1ccccc1Cl (configuration not stated),21%,-1%,16*,16%,4%,37
Cc1ccccc1C(=O)N/N=C/c1ccncc1,-20%,-9%,11,nt,6%,-3
CC(=O)Nc1ccc(SCC(CC(C)C)N2CCN(CC(C)C)CCC2=O)cc1 (configuration not stated),nt,nt,-10,2%,nt,-13
CCCCN1C(=O)C(NC(=O)c2ccc(C(C)(C)C)cc2)(C(F)(F)F)C(C(=O)OC)=C1C (configuration not stated),nt,nt,nt,nt,12%,nt
CCOC(=S)SSC(=S)OCC,nt,nt,nt,nt,-23%,nt
CCCCOc1cccc(-c2cc(C(=O)NNC(=S)NCC)c3ccccc3n2)c1,-13%,7%,28*,1%,3%,40
Cc1ccc(N2C(=O)CS(=O)(=O)C23C(=O)N(Cc2cccc(F)c2)c2ccccc23)cc1Cl (configuration not stated),nt,nt,nt,nt,0%,nt
COc1ccc(N=c2oc3c(OC)cccc3cc2C(=O)NCc2ccco2)c(OC)c1,-10%,4%,23*,-14%,-4%,60
Cc1ccc(NC(=O)CN2C(=O)N/C(=C/c3ccccc3OCc3cccc(C(=O)O)c3)C2=O)cc1,1%,3%,43*,15%,-4%,48*
CC(C)c1ccc2oc(-c3ccc(NC(=O)c4cc5ccccc5o4)cc3)nc2c1,nt,nt,nt,nt,3%,nt
O=C(N/N=C/c1cc2c(cc1Br)OCO2)c1ccccn1,11%,?,43*,-5%,-6%,55*
SMILES,RE007 growth inh,LmPK inh,CHX counter,Giardia FBPA inh,Tb PYK inh,Shiga inhibitor
CC(C)CCn1c(=O)c2cccnc2n(CC(=O)Nc2ccccc2F)c1=O,nt,nt,nt,nt,-3%,nt
COc1cc(/C=C2\SC(=S)N(Nc3ncc(C(F)(F)F)cc3Cl)C2=O)ccc1O,?,-3%,14*,-17%,-26%,29
Cc1cccc(CNC(=O)CN2C(=O)CCCc3ccccc32)c1,nt,nt,nt,nt,3%[15.4 µM],nt
COC(=O)CC1Oc2ccccc2-n2cc(-c3ccc(Cl)cc3)nc21 (configuration not stated),nt,nt,nt,nt,-6%,nt
Nc1cccc(-c2nc3cc(S(=O)(=O)c4ccc5oc(-c6cccc(N)c6)nc5c4)ccc3o2)c1,6%,0%,4,5%,2%,20
COC(=O)c1cc2oc(C)cc2n1Cc1ccccc1Cl,nt,nt,nt,nt,-4%,nt
